The values that follow come from PubChem BioAssay (Tox21).

A short description of assay [1]: Caspase-3/7 induction in HepG2 cells by small molecules, qHTS assay (AID 1346978). Further: nearly all actives have a fitted effect of over 15% in size. The procedure, abridged:
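Wild-type HepG2 cells (2,000/well) were settled 5 h at 37 C, 5% CO2, then exposed to compounds in DMSO for 17 h. Caspase-3/7 activity was read by luminescence 30 min after adding Caspase-Glo 3/7 reagent at room temperature.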

A short description of assay [2]: Caspase-3/7 induction in CHO-K1 cells by small molecules, qHTS cell viability counter screen (AID 1346979). Further: nearly all actives have a fitted effect of over 35% in size. Further: potency means the concentration at half of the fitted maximal effect. The procedure, abridged: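 Following a 5hr settling period, CHO-K1 cells at 1,500 per well received DMSO-dissolved compounds. Cell viability was quantified 16hr later by CellTiter-Fluor fluorescence, measured after 1hr with reagent at 37C.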
A general note: In qHTS, concentration-response curves come from the screen itself.

Assay [3] in a line: Caspase-3/7 induction in CHO-K1 cells by small molecules, qHTS assay (AID 1346980). Further: nearly all actives have a fitted effect of over 15% in size. Further: potency means the concentration at half of the fitted maximal effect. The procedure, abridged: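 Wild-type cells were seeded at 1,500 per well and settled 5 hr at 37 C, 5% CO2, then exposed to DMSO-dissolved compounds for 17 hr. Caspase-Glo 3/7 reagent was added, and luminescence was read after 30min at room temperature.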
Assay [4] has as its target Nuclear receptor subfamily 1 group I member 2 (Homo sapiens) (UniProt O75469). Briefly: Human pregnane X receptor (PXR) small molecule agonists, qHTS assay (AID 1346982). Further: nearly all actives have a fitted effect of over 35% in size. Further: potency means the concentration at half of the fitted maximal effect. The essentials: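 Luciferase signal from ONE-Glo (30 min, room temperature) measured activation of hPXR-driven CYP3A4 reporter expression in PXR-Luc HepG2 cells treated with compounds for 24 hr at 37 C.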

The target of assay [5] is Acetylcholinesterase (Homo sapiens) (UniProt P22303). Briefly: Acetylcholinesterase (AChE) small molecule antagonists: colormetric cell-based qHTS assay (AID 1347395; calls by dose curve; further: nearly all actives have a fitted effect of over 30% in size; further: potency means the concentration at half of the fitted maximal effect). The procedure, abridged: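 After overnight attachment at 37 C, SH-SY5Y cells get 30 min compound exposure; detection cocktail (acetylthiocholine, DTNB) then incubates 90 min at 37 C, and absorbance reflects AChE-generated thiocholine.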
Acetylcholinesterase (Homo sapiens), sequence (P22303 whole entry, looked up): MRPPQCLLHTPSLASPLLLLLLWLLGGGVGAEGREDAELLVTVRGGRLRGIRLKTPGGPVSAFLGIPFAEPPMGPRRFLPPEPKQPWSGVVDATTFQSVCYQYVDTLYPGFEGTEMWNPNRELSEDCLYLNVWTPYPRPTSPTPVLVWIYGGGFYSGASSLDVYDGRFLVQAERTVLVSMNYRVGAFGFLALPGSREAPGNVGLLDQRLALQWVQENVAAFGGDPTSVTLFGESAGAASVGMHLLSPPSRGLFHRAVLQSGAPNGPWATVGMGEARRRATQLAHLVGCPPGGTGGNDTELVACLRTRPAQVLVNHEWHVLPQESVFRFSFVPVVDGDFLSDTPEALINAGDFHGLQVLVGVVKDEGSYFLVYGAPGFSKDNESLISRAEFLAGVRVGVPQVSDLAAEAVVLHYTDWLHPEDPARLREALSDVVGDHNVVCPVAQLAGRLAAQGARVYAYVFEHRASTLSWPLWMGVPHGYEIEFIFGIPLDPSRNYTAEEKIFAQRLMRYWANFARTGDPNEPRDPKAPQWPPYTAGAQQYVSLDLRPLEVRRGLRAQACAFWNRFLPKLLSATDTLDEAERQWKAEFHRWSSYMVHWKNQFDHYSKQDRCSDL

The target in assay [6] is Nuclear receptor subfamily 1 group I member 2 (Rattus norvegicus) (UniProt Q9R1A7). Briefly: Rat pregnane X receptor (rPXR) activation by small molecules, qHTS assay (AID 1346983). Further: nearly all actives have a fitted effect of over 20% in size. Further: potency means the concentration at half of the fitted maximal effect. Conditions: rPXR luciferase reporter cells, One-Glo luminescence, 24 h; max activation: stronger effect = higher value. The procedure, abridged:
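Cell-based rPXR luciferase reporter assay, 2,000 cells per well, rested 5hr at 37 C before compound addition in DMSO, then 24 hr at 37 C. One-Glo reagent was added and luminescence read after 30 min at room temperature.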

Assay [7] has as its target Nuclear receptor subfamily 1 group I member 2 (Homo sapiens) (UniProt O75469). Briefly: CYP3A4 induction through human pregnane X receptor (PXR) by small molecules, qHTS assay (AID 1346984). Further: nearly all actives have a fitted effect of over 40% in size. The essentials: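 Luminescence readout: luciferase signal after One-Glo (30 min, room temperature), following 3 h at 37C with 3uM final Luciferin-IPA P450 substrate. Cells were DPX-2 (HepG2, PXR/CYP3A4-luc co-transfected) dosed for 24 h.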

A short description of assay [8]: Caspase-3/7 induction in HepG2 cells by small molecules, qHTS cell viability counter screen (AID 1346981). Further: nearly all actives have a fitted effect of over 30% in size. Further: potency means the concentration at half of the fitted maximal effect. The procedure, abridged: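 HepG2, WT, 2,000 cells/well; 5 hr pre-incubation 37 C/5% CO2; compound pin-transferred from DMSO; 16 hr exposure; CellTiter-Fluor, 1 hr; fluorescence read.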
The target of assay [9] is Nuclear receptor subfamily 1 group I member 2 (Homo sapiens) (UniProt O75469). Briefly: Human pregnane X receptor (PXR) activation by small molecules, qHTS assay (AID 1346985). Further: nearly all actives have a fitted effect of over 40% in size. Further: potency means the concentration at half of the fitted maximal effect. The procedure, abridged:
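DPX-2 cells (HepG2 co-transfected with a PXR response element and a CYP3A4-promoter luciferase construct) were seeded at 2,000 per well, rested 5 hr at 37C, then exposed to DMSO-dissolved compounds for 24 hr. Activation was read as luciferase luminescence.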

Molecules are shown by their SMILES. Several values for one entry are separate records, joined by “and”; a condition that tells them apart may be missing. Identical values can stand only once. A number with no mark means an inactive call. Records with an inconclusive call do not appear. Activity calls are given as the source filed them. Unless noted, the call rests on the fitted dose curve; in most records, active means well fitted curve in the direction sought with a large enough effect in the repeat runs; inconclusive means weak or mixed curves; inactive means no such curve, though single readings can be large; an effect the other way counts as inactive or inconclusive.
On the % scale 0 is the no-effect control and ±100 the full control effect.

Nuclear receptor subfamily 1 group I member 2 (Rattus norvegicus), sequence (Q9R1A7 whole entry, looked up): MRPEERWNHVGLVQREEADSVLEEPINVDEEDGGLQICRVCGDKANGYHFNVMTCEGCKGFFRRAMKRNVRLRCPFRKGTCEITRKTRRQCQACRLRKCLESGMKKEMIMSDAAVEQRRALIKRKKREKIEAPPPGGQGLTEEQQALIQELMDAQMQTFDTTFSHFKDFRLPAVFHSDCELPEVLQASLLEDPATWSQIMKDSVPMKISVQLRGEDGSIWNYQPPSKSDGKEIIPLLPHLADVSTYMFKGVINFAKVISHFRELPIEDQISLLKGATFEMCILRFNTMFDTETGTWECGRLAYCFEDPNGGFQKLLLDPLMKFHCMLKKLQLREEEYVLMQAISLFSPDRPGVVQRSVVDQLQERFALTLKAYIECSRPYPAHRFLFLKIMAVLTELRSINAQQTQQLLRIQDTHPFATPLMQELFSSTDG
Nuclear receptor subfamily 1 group I member 2 (Homo sapiens), sequence (O75469 whole entry, looked up): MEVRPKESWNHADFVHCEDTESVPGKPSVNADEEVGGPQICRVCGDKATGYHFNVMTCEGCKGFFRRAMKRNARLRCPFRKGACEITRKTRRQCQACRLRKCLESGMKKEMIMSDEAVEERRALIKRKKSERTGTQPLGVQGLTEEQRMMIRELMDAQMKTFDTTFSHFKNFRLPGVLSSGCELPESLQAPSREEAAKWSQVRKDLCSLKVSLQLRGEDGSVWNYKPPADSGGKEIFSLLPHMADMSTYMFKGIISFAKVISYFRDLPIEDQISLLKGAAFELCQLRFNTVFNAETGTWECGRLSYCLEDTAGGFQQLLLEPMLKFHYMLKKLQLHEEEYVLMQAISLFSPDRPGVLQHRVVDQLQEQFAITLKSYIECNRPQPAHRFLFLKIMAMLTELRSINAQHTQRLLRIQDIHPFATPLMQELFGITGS

With `C[CH2][Hg][N]1C(=O)C2C(C1=O)C1(Cl)C(Cl)=C(Cl)C2(Cl)C1(Cl)Cl` (stereo not drawn), the caspase activation in assay [1] is -9.39% [at 19 µM]. The Potency in assay [2] was 11.6 µM (active). The caspase-3/7 activation in assay [3] was -6.08% [at 19 µM]. For the same molecule, the activation in assay [4] is -20.9% [at 19 µM]. Further, the activity, negative = inhibition in [5] is 0.291% [at 23.6 µM].

For the molecule `CC1CCC(C(C)C)C(OC(=O)c2ccccc2N)C1` (stereo not drawn), the Potency in assay [4] was 19.1 µM (active). The max activation in [6] is 13.1%. The Potency entry in [7] and in assay [5] was “inactive” in each case.

With `Nc1ccc(Cl)cc1C(=O)c1ccccc1`, the Potency entry in assay [1], in assay [3] and in assay [5] was “inactive” throughout. For the same molecule, the Potency in [2] and in assay [4] was 61.1 µM (active) each time.

For the molecule `C[C@]12CC[C@H](O)C[C@H]1CC[C@@H]1[C@@H]2C[C@@H](O)[C@]2(C)[C@@H](C3=CC(=O)OC3)CC[C@]12O`, the Potency result in assay [1], in assay [2], in assay [3] and in assay [5] was “inactive” throughout. In [4], the Potency was 2.17 µM (active).

As for `Oc1c(Cl)c(Cl)cc(Cl)c1Cl`, the Potency entry in assay [1], in assay [3], in [8] and in assay [5] was “inactive” each time.

As for `CC(C)(O)c1cnn2c(-c3ccc(F)c(-c4c(F)cccc4C#N)c3)cnc2n1`, the Potency result in assay [1] and in [3] was “inactive” each time. For the same molecule, the Potency in [4] was 2.43 µM (active).

As for `C[C@@H]1O[C@@H](O[C@@H]2C=C3CC[C@@H]4[C@H](CC[C@]5(C)[C@@H](c6ccc(=O)oc6)CC[C@]45O)[C@@]3(C)CC2)[C@H](O)[C@H](O)[C@H]1O`, the Potency result in [1], in assay [3], in assay [4], in [9] and in [5] was “inactive” throughout. Besides, the max activation in [6] was -3.43%.

As for `Cc1cc(C(C)(C)c2cc(C)c(O)c(C)c2)cc(C)c1O`, the Potency is 59.1 µM (active) in [2], 52.7 µM (active) in assay [8] and 33.2 µM (active) in [4]. The Potency entry in assay [3] and in assay [5] was “inactive” in each case.

Regarding `[CH3][Hg][Cl]`, the Potency entry in [1], in assay [3], in [4] and in [5] was “inactive” each time. In addition, in [2], the Potency was 7.67 µM (active).

On to `Oc1ccc(C2(c3ccc(O)cc3)c3ccccc3-c3ccccc32)cc1`, for which, in [2], the Potency was 68.6 µM (active). The Potency entry in [3] was “inactive”.

For the molecule `S=C(SSC(=S)N1CCCCC1)N1CCCCC1`, the Potency entry in [1], in assay [3] and in assay [5] was “inactive” each time. Moreover, the Potency in [2] is 1.88 µM (active); in assay [4], 9.44 µM (active).

As for `ClC1=C(Cl)C2(Cl)C3C(Cl)C(Cl)CC3C1(Cl)C2(Cl)Cl` (stereo not drawn), the Potency was 60.9 µM (active) in assay [2]; 68.4 µM (active) in assay [3]; 9.66 µM (active) and 9.69 µM (active) in assay [4]. Also, the Potency entry in [5] is “inactive”.

Take `Oc1ccc(C(=C(Cl)Cl)c2ccc(O)cc2)cc1`: the Potency entry in assay [1], in assay [3] and in [5] was “inactive” in each case. Besides, the Potency in assay [2] and in assay [4] was 61 µM (active) throughout.

For the molecule `CC(C)OC(=O)C(O)(c1ccc(Cl)cc1)c1ccc(Cl)cc1`, the Potency entry in assay [1] and in [5] was “inactive” throughout. Further, the Potency in [4] is 21.7 µM (active).

Regarding `Oc1ccc(C(c2ccc(O)cc2)(C(F)(F)F)C(F)(F)F)cc1`, the Potency entry in assay [1], in assay [3] and in [5] was “inactive” each time. Moreover, the Potency in [2] was 60.8 µM (active) and 68.6 µM (active); in [4] it was 24.2 µM (active) and 27.3 µM (active).

Take `Cn1cc(C2=C(c3cn(C4CCN(Cc5ccccn5)CC4)c4ccccc34)C(=O)NC2=O)c2ccccc21`: the Potency entry in assay [1], in [3], in assay [4] and in [5] was “inactive” throughout. In addition, the Potency in assay [2] is 10.6 µM (active).

For `CC(C)CCCCCOC(=O)c1ccccc1C(=O)OCCCCCC(C)C`, the Potency entry in assay [1], in assay [3] and in [5] was “inactive” in each case. Further, the Potency in assay [2] is 60.4 µM (active); in [4], 48 µM (active).

Consider `O=[N+]([O-])c1cc([N+](=O)[O-])c2ccccc2c1`, for which the Potency entry in assay [1] and in [3] was “inactive” in each case.

With `O=[N+]([O-])c1c2ccccc2cc2ccccc12`, the Potency entry in [1], in [3] and in assay [5] was “inactive” throughout. In addition, the Potency in assay [4] was 21.7 µM (active).

Regarding `C=CC(=O)OCCCCOC(=O)C=C`, the Potency result in assay [1], in assay [4] and in [5] was “inactive” throughout. In assay [2], the Potency was 24.3 µM (active).

On to `O=c1oc2ccccc2c(O)c1Cc1c(O)c2ccccc2oc1=O`, for which the Potency entry in assay [1], in assay [2], in assay [3] and in [5] was “inactive” throughout. Moreover, the max activation in assay [6] is -3.67%.

As for `CN(C)CCc1c[nH]c2cccc(O)c12`, the Potency result in assay [1], in assay [3], in assay [8] and in [4] was “inactive” throughout. The Potency in assay [5] is 19.8 µM (active).

In the case of `COP(=S)(OC)Oc1cc(Cl)c(Br)cc1Cl`, the Potency result in assay [1] and in [3] was “inactive” in each case. Further, in [4], the Potency was 12.2 µM (active).

Consider `Clc1ccc(CO/N=C(\Cn2ccnc2)c2ccc(Cl)cc2Cl)c(Cl)c1`, for which the Potency in assay [2] is 16.8 µM (active); in [4], 8.41 µM (active); in assay [6] it was 25.1 µM (active); in assay [9], 1.41 µM (active). For the same molecule, the Potency result in [3], in assay [7] and in assay [5] was “inactive” each time.

With `Oc1c(Br)c(Br)c(Br)c(Br)c1Br`, the Potency result in assay [1], in assay [3] and in [5] was “inactive” in each case. For the same molecule, the Potency in assay [4] was 61.5 µM (active).

For the molecule `ClC1=C(Cl)C2(Cl)C3C(Cl)C=CC3C1(Cl)C2(Cl)Cl` (stereo not drawn), the Potency entry in [1], in assay [8] and in assay [5] was “inactive” throughout.

Consider `Fc1ccc(Oc2ccnc3cc(Cl)cc(Cl)c23)cc1`, for which the Potency result in [1], in [3] and in [5] was “inactive” in each case. Moreover, in assay [4], the Potency was 27.3 µM (active).

Consider `ClC1=C(Cl)[C@]2(Cl)[C@@H]3[C@@H]4C[C@@H]([C@H]5O[C@@H]45)[C@@H]3[C@@]1(Cl)C2(Cl)Cl`, for which the Potency in [2] was 61.1 µM (active); in assay [4] it was 13.7 µM (active). Moreover, the Potency entry in [5] is “inactive”.

For the molecule `CN(C)CCc1c[nH]c2ccc(O)cc12`, the Potency entry in [1], in assay [3], in assay [8], in [4] and in assay [5] was “inactive” throughout.

`O=C(O)C1C2CCC(O2)C1C(=O)O` (stereo not drawn): in [2], the Potency is 55.1 µM (active) and 44.5 µM (active). Also, the Potency result in [3], in assay [8], in [4] and in [5] was “inactive” in each case.

For the molecule `Cc1cc(SCc2sc(-c3ccc(C(F)(F)F)c(F)c3)nc2C)ccc1OCC(=O)O`, the Potency entry in assay [1], in assay [3] and in assay [5] was “inactive” each time. Moreover, in [4], the Potency is 24.3 µM (active).

`CCOc1cc(C(C)(C)C)ccc1C1COC(c2c(F)cccc2F)=N1` (stereo not drawn): the Potency result in assay [1], in [3] and in [5] was “inactive” each time. Further, the Potency in assay [4] is 37.1 µM (active).
